Data published in PubChem BioAssay.
Values without a mark were called inactive. The rule behind the calls is not given here.

Molecular target: Pantothenate synthetase (Mycobacterium tuberculosis (strain ATCC 25618 / H37Rv)) (UniProt P9WIL5)
Assay: Recombinant Mtb pantothenate synthetase (PanC) inhibitors, coupled enzyme, confirmatory (AID 375);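 note: 0% = full reaction with vehicle and 100% = no enzyme background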
Details: coupled enzyme assay; at 10 µM, active compounds read high

Sequence of Pantothenate synthetase (Mycobacterium tuberculosis (strain ATCC 25618 / H37Rv)) (P9WIL5 whole entry, looked up): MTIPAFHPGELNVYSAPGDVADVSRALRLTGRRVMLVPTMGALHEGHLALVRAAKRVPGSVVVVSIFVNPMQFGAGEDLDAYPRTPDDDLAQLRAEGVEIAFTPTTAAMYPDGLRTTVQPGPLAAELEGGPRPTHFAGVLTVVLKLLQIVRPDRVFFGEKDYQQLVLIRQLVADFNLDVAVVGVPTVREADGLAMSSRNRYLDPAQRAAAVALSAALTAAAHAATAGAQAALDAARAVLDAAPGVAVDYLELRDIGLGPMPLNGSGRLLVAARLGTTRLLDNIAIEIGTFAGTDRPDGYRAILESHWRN

SMILES | inhibition
COc1ccc(-c2noc(COc3ccc(C)c(C)c3)n2)cc1OC | 0%
COc1ccc2c(c1)c(CC(=O)O)c(C)n2C(=O)c1ccc(Cl)cc1 | 5%
CC(=O)OCC(=O)[C@@]12OC(C)(C)O[C@@H]1C[C@H]1[C@@H]3C[C@H](F)C4=CC(=O)C=C[C@]4(C)[C@@]3(F)[C@@H](O)C[C@@]12C | 1%
O=C(CN1CCN(c2cccc(Cl)c2)CC1)N1CCCC1 | 4%
O=C(NC1CCCC1)C1CCCN(S(=O)(=O)c2cccc3cccnc23)C1 (stereo unspecified) | 2%
CCOC(=O)CN(C(=O)c1ccccc1)c1ccccc1C | 0%
O=C(C1CC1)N1CCc2cc(S(=O)(=O)N(CCO)Cc3ccccc3)ccc21 | 0%
O=C(c1cnsn1)N1CCN(c2ccccn2)CC1 | 0%
Nc1nnc(SCC(=O)N2CCN(c3ccccc3)CC2)n1-c1ccccc1 | 7%
O=C(O)c1cccn2c(=O)c3ccccc3nc12 | 0%
CCc1nnc(NC(=O)CSc2nnc(CSc3nc(C)cc(C)n3)n2CC)s1 | 1%
C/C=C/Cn1c(SCCCc2ccccc2)nc2c1c(=O)[nH]c(=O)n2C | 0%
CN(C(=O)c1ccccn1)c1nnc(-c2ccncc2)s1 | 0%
CCOC(=O)c1c(N)c(C#N)nn1-c1ccccc1C(=O)OC | 0%
COCCn1c(CN2CCN(c3cccc(Cl)c3)CC2)nc2c1c(=O)n(C)c(=O)n2C | 0%
C=CCn1c(=O)c2ccccc2n2c(SC(C)C(=O)Nc3nc(-c4ccccc4)cs3)nnc12 (stereo unspecified) | 4%
